# Calls of active or inactive are those of the source.
# Experiments:
# [1] = tested on: Plasmodium falciparum Sir2 (PF13_0152, Sir2A); experiment: Plasmodium falciparum Sir2A binding compounds – biochemical, small-molecule microarray, 635 nm fluorescence, primary screen (AID 1098); conditions: fluorescence 635 nm, higher = more signal;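 further: score merges spot fluorescence intensity with its signal-to-noise ratio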
# [2] = probe aDKK1 binding to arrayed compounds – biochemical, biotinylated probe, 635/667 nm fluorescence, primary screen (AID 1099); conditions: small-molecule microarray, higher = more signal;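 further: score merges 667nm spot fluorescence with signal to noise across triplicate slides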
# [3] = probe aCHRDL2 binding to arrayed compounds – biochemical, biotinylated probe, 635/667 nm fluorescence, primary screen (AID 1100); conditions: small-molecule microarray, higher = more signal
# [4] = change in splice reporter luminescence, either direction, cell-based, HEK293, spliceosome inhibition project, primary screen (AID 1101); conditions: HEK293 splicing luciferase reporter, 24 h, higher = more signal, called active from +8 up or from −8 down;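 further: HEK293 cells carrying a splicing-competent luciferase reporter gene; test concentration not given here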
# [5] = target: Fibroblast growth factor 10 (Homo sapiens) (UniProt O15520); experiment: compounds binding fibroblast growth factor 10 – biochemical, small-molecule microarray, 635 nm fluorescence, primary screen (AID 1102); conditions: FGF10 binding, fluorescence 635 nm, higher = more signal
# [6] = tested on: glycogen synthase kinase-3 (GSK3A per assay name; protocol says GSK3B); experiment: compounds binding glycogen synthase kinase-3 – biochemical, small-molecule microarray, 635 nm fluorescence, GSK3A, primary screen (AID 1103); conditions: fluorescence 635 nm, higher = more signal; further: the record names both GSK3A and GSK3B
# [7] = target: Epidermal growth factor receptor (Homo sapiens) (UniProt P00533); experiment: compounds binding epidermal growth factor receptor – biochemical, small-molecule microarray, 635 nm fluorescence, primary screen (AID 1104); conditions: EGFR binding, higher = more signal;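 further: score merges 667 nm emission intensity with spot signal to noise over triplicate slides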
# [8] = target: Follistatin-related protein 3 (Homo sapiens) (UniProt O95633); experiment: compounds binding follistatin-related protein 3 – biochemical, small-molecule microarray, 635 nm fluorescence, primary screen (AID 1105); conditions: FSTL3 binding, higher = more signal;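 further: score merges emission near 667 nm and signal to noise per printed spot across three slides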
# [9] = target: Dickkopf-related protein 1 (Homo sapiens) (UniProt O94907); experiment: small molecules binding DKK1 protein – biochemical, small-molecule microarray, 635 nm fluorescence scan, primary screen (AID 1106); conditions: higher = more signal;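 further: score merges emission near 667 nm with signal to noise over three replicate slides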
# [10] = tested on: Inhibin beta A chain (activin A); experiment: small molecules binding activin A – biochemical, small-molecule microarray, 635 nm fluorescence scan, primary screen (AID 1107); conditions: INHBA, higher = more signal;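 further: mouse activin A protein probed at 4.33 µg/mL on printed slides; score merges bound-protein fluorescence near 667 nm with spot signal-to-noise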
# [11] = tested on: Human papillomavirus type 1a protein E7 (residues 44-93); experiment: small molecules binding HPV E7 44-93 – biochemical, small-molecule microarray, residues 44-93, 635 nm fluorescence, primary screen (AID 1108); conditions: fluorescence 635 nm, higher = more signal;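 further: E7 fragment applied at 1 µg/mL in TBST for 1 h at 4 C; score combines spot fluorescence with its signal to noise ratio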
# [12] = hepatitis C replication reporter changes, two-sided – Huh7 cells, luciferase reporter, HCV replication inhibitor project, primary screen (AID 1109); conditions: Huh7 HCV replicon luciferase reporter, 48 h; higher = more signal;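 further: huh7 hepatoma cells harbouring a luciferase neomycin HCV replicon reporter; luciferase luminescence as measure of HCV replicon replication; test concentration not given here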
# [13] = target: Left-right determination factor 2 (Homo sapiens) (UniProt O00292); experiment: small molecules binding LEFTY2 protein – biochemical, small-molecule microarray, 635 nm fluorescence scan, primary screen (AID 1110); conditions: higher = more signal
# [14] = target: Calmodulin-1 (Homo sapiens) (UniProt P0DP23); experiment: small molecules binding calmodulin-1 with EGTA – biochemical, small-molecule microarray, Cy5-labelled CALM1, profiling panel (AID 1111); conditions: Cy5-CALM1 binding fluorescence, higher = more signal;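 further: labelled calmodulin applied in Tris saline Tween buffer holding calcium plus EGTA and DTT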
# [15] = target: Calmodulin-1 (Homo sapiens) (UniProt P0DP23); experiment: small molecules binding Ca-loaded calmodulin-1 – biochemical, small-molecule microarray, Cy5-labelled CALM1, plus calcium, artefact control for SMM control-protein annotation, profiling panel (AID 1112); conditions: Cy5-CALM1 binding fluorescence, higher = more signal;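 further: score merges spot fluorescence with signal to noise from triplicate slides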
# [16] = probe aWnt5a binding to arrayed compounds – biochemical, biotinylated probe, 635/667 nm fluorescence, primary screen (AID 1113); conditions: small-molecule microarray, higher = more signal;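 further: score merges 667 nm fluorescence intensity with signal-to-noise per printed feature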
# [17] = probe aShh binding to arrayed compounds – biochemical, biotinylated probe, 635/667 nm fluorescence, primary screen (AID 1114); conditions: small-molecule microarray, higher = more signal;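 further: probe is biotin-labelled aShh protein from a stem cell growth factor screen; measures binding of labelled protein to compounds printed on the slide; score merges feature fluorescence at 667 nm with signal-to-noise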
# [18] = probe aNog binding to arrayed compounds – biochemical, biotinylated probe, 635/667 nm fluorescence, primary screen (AID 1115); conditions: small-molecule microarray, higher = more signal;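 further: probe is biotinylated aNog protein used at 0.15 µg/mL for 1 h at 4 C; z-score combines 667 nm fluorescence of each spot with its signal to noise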
# [19] = target: Torsin-1A-interacting protein 1 (Homo sapiens) (UniProt Q5JTV8); experiment: compound microarray binding of lysate hLAP1 – cell lysate, small-molecule microarray, COS7 lysate, 635/667 nm fluorescence, primary screen (AID 1116); conditions: 635 nm fluorescence, higher = more signal
# [20] = target: Alpha-bungarotoxin (Bungarus multicinctus) (UniProt P60615); experiment: compounds binding labelled alpha-BTX control protein – biochemical, small-molecule microarray, Alexa647 label, 635/667 nm fluorescence, artefact control for SMM control protein annotation, profiling panel (AID 1117); conditions: alpha-BTX-A647 binding fluorescence, higher = more signal
# Sequence of Alpha-bungarotoxin (Bungarus multicinctus) (P60615 whole entry, looked up): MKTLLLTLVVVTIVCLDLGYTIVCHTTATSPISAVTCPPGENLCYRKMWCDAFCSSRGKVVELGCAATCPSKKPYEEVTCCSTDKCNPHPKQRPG
# Sequence of Dickkopf-related protein 1 (Homo sapiens) (O94907 whole entry, looked up): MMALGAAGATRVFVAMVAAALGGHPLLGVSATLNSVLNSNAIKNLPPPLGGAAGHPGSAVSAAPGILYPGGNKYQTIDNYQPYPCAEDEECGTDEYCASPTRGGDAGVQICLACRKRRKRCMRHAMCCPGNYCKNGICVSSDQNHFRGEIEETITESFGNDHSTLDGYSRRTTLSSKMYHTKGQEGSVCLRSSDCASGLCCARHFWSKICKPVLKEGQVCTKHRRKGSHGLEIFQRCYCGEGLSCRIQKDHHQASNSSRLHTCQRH
# Sequence of Epidermal growth factor receptor (Homo sapiens) (P00533 whole entry, looked up): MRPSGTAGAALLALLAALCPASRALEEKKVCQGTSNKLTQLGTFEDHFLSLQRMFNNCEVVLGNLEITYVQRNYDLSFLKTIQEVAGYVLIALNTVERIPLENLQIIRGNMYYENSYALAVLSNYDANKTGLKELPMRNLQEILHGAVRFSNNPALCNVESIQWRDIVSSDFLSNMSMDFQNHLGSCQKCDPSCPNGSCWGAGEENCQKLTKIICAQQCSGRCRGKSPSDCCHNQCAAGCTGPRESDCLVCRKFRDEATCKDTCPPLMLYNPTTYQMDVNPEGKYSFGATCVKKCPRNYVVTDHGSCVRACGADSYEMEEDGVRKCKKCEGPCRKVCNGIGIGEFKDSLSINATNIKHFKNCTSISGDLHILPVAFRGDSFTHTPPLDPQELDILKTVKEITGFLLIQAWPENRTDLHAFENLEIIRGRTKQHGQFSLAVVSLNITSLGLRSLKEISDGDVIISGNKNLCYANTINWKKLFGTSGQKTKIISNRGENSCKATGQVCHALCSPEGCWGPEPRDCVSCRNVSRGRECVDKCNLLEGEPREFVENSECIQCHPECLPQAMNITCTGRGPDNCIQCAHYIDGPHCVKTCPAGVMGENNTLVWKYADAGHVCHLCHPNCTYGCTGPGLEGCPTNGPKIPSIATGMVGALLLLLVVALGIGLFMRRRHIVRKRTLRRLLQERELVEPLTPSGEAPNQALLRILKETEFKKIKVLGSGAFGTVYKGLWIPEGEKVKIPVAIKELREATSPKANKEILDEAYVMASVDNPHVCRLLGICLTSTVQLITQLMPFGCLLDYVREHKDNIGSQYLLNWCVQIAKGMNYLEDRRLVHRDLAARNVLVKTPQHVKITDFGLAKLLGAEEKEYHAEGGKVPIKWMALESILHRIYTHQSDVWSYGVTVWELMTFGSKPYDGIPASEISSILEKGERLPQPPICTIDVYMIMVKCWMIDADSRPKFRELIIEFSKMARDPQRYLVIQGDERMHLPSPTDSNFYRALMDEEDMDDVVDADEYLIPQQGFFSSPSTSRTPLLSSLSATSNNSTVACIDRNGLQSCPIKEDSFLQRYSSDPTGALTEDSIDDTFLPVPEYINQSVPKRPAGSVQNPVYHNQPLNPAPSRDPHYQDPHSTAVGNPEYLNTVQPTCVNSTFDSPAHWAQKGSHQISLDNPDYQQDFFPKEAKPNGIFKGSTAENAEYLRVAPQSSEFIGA
# Sequence of Left-right determination factor 2 (Homo sapiens) (O00292 whole entry, looked up): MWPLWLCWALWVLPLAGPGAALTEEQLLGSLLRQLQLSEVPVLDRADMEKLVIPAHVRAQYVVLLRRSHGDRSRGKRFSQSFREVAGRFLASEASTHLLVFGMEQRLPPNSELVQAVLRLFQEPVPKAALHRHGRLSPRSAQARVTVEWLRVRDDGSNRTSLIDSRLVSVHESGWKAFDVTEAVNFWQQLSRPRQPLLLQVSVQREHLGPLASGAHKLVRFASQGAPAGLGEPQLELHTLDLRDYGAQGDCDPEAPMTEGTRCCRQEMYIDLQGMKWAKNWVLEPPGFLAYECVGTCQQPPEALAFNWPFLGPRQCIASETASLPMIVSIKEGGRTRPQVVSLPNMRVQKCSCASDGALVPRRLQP
# Sequence of Fibroblast growth factor 10 (Homo sapiens) (O15520 whole entry, looked up): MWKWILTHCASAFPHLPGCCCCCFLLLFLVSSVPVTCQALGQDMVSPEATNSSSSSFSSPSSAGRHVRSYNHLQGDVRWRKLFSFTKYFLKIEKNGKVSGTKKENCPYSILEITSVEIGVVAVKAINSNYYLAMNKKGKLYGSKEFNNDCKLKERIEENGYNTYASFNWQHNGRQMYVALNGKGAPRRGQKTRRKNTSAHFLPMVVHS
# Sequence of Follistatin-related protein 3 (Homo sapiens) (O95633 whole entry, looked up): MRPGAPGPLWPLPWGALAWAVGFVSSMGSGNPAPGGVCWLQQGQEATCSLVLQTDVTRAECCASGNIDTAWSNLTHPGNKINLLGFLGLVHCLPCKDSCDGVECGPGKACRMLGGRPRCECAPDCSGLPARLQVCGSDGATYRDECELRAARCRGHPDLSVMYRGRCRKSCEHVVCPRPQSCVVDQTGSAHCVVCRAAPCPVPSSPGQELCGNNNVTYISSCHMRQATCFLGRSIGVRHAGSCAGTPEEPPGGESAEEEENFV
# Sequence of Torsin-1A-interacting protein 1 (Homo sapiens) (Q5JTV8 whole entry, looked up): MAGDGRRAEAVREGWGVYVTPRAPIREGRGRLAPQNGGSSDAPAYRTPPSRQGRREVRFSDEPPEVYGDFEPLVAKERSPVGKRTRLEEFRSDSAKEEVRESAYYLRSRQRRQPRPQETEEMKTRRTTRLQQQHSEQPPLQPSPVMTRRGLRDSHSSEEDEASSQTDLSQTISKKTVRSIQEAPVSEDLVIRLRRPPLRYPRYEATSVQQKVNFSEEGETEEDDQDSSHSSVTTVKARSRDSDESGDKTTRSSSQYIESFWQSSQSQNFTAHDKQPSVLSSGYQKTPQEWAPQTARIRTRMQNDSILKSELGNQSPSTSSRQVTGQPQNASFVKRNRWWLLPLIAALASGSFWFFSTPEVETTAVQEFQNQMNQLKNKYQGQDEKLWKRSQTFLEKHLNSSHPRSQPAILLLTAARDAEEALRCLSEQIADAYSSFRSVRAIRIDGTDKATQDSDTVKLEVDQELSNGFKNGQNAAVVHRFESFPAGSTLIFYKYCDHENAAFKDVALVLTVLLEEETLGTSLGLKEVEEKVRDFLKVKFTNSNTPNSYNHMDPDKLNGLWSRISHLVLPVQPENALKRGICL
Structure (SMILES),composite z-score [1],composite z-score [2],composite z-score [3],z-score [4],composite z-score [5],composite z-score [6],composite z-score [7],composite z-score [8],composite z-score [9],composite z-score [10],composite z-score [11],z-score [12],composite z-score [13],composite z-score [14],composite z-score [15],composite z-score [16],composite z-score [17],composite z-score [18],composite z-score [19],composite z-score [20]
CN1C(=O)C2C=CC(C(O)C3=C[C@H]4C[C@@H](C3)C4(C)C)N(Nc3ccccc3)C2C1=O (stereo not given in full),0.46,0.462,0.63,0.757 (inactive),0.944,0.776,0.356,1.19,0.109,1.42,1.41,-0.181,0.269,0.18,-0.162,0.14,0.13,0.612,0.802,0.647
CC(C)OC(=O)C=C1C[C@@H](c2ccccc2C(F)(F)F)O[C@@H](c2ccccc2C(F)(F)F)O1,0.192,-0.0017,0.0563,-0.723 (inactive),0.417,0.163,0.337,0.332,0.25,0.266,0.706,-0.384,0.351,-0.21,-0.624,-0.13,-0.2,0.0234,-0.281,0.497
C=CC[C@]1(C(=O)N2CCCCC2)N=C(c2ccc(OCCCO)cc2)O[C@H]1c1ccccc1,1.25,1.16,1.11,-0.0569 (inactive),0.228,1.3,0.0792,-0.0013,0.191,1.11,0.254,-1.98,0.32,0.0382,-0.0541,0.15,-0.155,2.28,1.55,0.741
O=C1NCC(=O)N2[C@@H]1C[C@@H](C(=O)O)[C@H]2c1cccc(OCCO)c1,2.28,3.06,1.73,0.45 (inactive),1.38,1.38,1.96,1.66,2.56,1.74,1.57,0.19,1.68,2.17,1.1,1.38,3.13,3.62,4.92,2.04
COCCOC(=O)N1C(=O)[C@@]2(c3cc(C#CCNC(N)=O)ccc31)[C@H](C(=O)NC[C@H](O)c1ccccc1)[C@H]1C(=O)O[C@H](c3ccccc3)[C@H](c3ccccc3)N1[C@@H]2c1ccccc1OCCO,1.5,-0.547,0.218,-0.0247 (inactive),1.04,0.628,0.366,1.01,0.711,1.05,1.35,-0.807,0.0826,1.96,0.0588,0.207,-0.0375,1.32,0.667,1.43
COC(=O)C(CC#Cc1ccc2c(c1)[C@]1(C(=O)N2)[C@H](c2ccc(O)cc2)N2[C@H](c3ccccc3)[C@H](c3ccccc3)OC(=O)[C@H]2[C@@H]1C(=O)Nc1nc2ccccc2s1)C(=O)OC,1.59,-0.0329,-0.105,-0.596 (inactive),1.27,1.04,0.626,0.929,0.581,0.598,1.39,-0.322,0.651,1.26,0.213,0.0998,0.191,0.535,1.63,1.62
COCCOC(=O)N1C(=O)[C@@]2(c3cc(C#CCCO)ccc31)[C@H](C(=O)Nc1nc3ccccc3s1)[C@H]1C(=O)O[C@H](c3ccccc3)[C@H](c3ccccc3)N1[C@@H]2c1ccc(OCCO)cc1,1.27,0.385,-0.284,-0.021 (inactive),1.11,0.687,0.432,1.2,0.31,0.0763,1.32,-1.81,0.774,1.08,-0.263,0.115,0.0898,-0.22,1.14,0.772
CCOC(=O)C[C@H]1[C@H](OC(=O)Cc2ccc3c(c2)OCO3)[C@@H](NC(=O)c2ccc3ccccc3c2)c2cc(OCCCO)ccc2N1C(=O)c1ccccc1,0.622,-0.0805,-0.205,-0.547 (inactive),0.47,0.213,0.188,0.433,0.295,0.405,0.967,-1.57,0.348,0.119,-0.447,-0.147,-0.2,-0.417,0.656,0.943
C=CC[C@]12N=C(c3ccc(OCCCO)cc3)O[C@H]1c1ccccc1N(Cc1ccccc1)C2=O,1.28,1.21,1.37,-0.415 (inactive),0.706,0.524,0.112,0.836,0.378,0.897,0.0023,-2.57,0.192,-0.162,0.438,0.0032,-0.0146,0.472,1.9,1.51
COc1ccc(C(O)C2C=CC3C(=O)N(C)C(=O)C3N2N2CCCCC2)c2ccccc12 (stereo not given),1.17,0.65,0.947,1.28 (inactive),0.956,1.29,0.344,1.24,-0.312,0.91,1.43,-0.534,-0.129,1.26,0.639,0.131,0.476,-0.0646,0.826,1.34
NC(=O)[C@@H]1[C@H]2C(=O)O[C@H](c3ccccc3)[C@H](c3ccccc3)N2[C@H](c2ccc(O)cc2)[C@@]12C(=O)Nc1ccc(C#CC3(O)CCCCCC3)cc12,0.61,-0.127,0.523,0.0171 (inactive),-0.177,-1.05,-0.497,-0.846,-0.193,-0.257,0.124,-0.293,-0.0941,-0.363,0.555,-0.202,0.0684,0.179,1.59,-0.115
